# Measured values from PubChem BioAssay (EPA / NIEHS).
# Records with an inconclusive call do not appear. Activity calls are given as the source filed them. The calls were made as follows: active = hit-call score of the fitted dose curve at least 0.9, where 1 is the maximum; inconclusive = response in the unintended direction; inactive = score below 0.9.
# How the values were obtained:
# [1] = target: rat Serotonin, 5-Hydroxytryptamine Receptor (5HT), Non-Selective Binding, Htr1a (gene 24473) (UniProt P19327); assay: NVS_GPCR_r5HT_NonSelective: NovaScreen (NVS) G Protein-Coupled Receptor Assay for rat Serotonin, 5-Hydroxytryptamine Receptor (5HT), Non-Selective Binding (AID 2283295)
# Procedure, shortened: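 Radioligand displacement on rat cortical membranes, 1 h incubation, filter-based scintillation counting. Primary duplicates at 25 uM, actives retested in concentration series; loss of signal fitted against DMSO as baseline.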
# [2] = tested on: rat Adrenergic, Alpha 1B Receptor (Adra1B), gene 24173; assay: NVS_GPCR_rAdra1B: NovaScreen (NVS) G Protein-Coupled Receptor Assay for rat Adrenergic, Alpha 1B Receptor (Adra1B) (AID 2283297)
# Procedure, shortened: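 Rat liver membranes, radioligand displacement with filter-based scintillation detection, 1 h incubation. Primary screen in duplicate at 25 uM; actives retested in concentration series; activity relative to DMSO.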
# [3] = target: rat Adrenergic Receptor, Beta (Adrb), Non-selective Binding, Adrb1 (gene 24925) (UniProt P18090); assay: NVS_GPCR_rAdrb_NonSelective: NovaScreen (NVS) G Protein-Coupled Receptor Assay for rat Adrenergic Receptor, Beta (Adrb), Non-selective Binding (AID 2283298)
# Procedure, shortened: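 Non-selective beta-adrenergic radioligand binding in rat cortical membranes, 1 h incubation, filter-based scintillation read-out. Primary screen 25 uM in duplicate; hits retested in concentration-response up to 50 uM, DMSO baseline.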
# [4] = target: rat Histamine Receptor (H3), Hrh3 (gene 85268) (UniProt Q9QYN8); assay: NVS_GPCR_rH3: NovaScreen (NVS) G Protein-Coupled Receptor Assay for rat Histamine Receptor (H3) (AID 2283303)
# Procedure, shortened: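 Rat forebrain membranes incubated 1 h with compound; radioligand displacement measured by filter-based scintillation counting. Single-concentration duplicates at 25 µM, then concentration-response up to 50 µM, relative to DMSO.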
# [5] = target: Adra2b (gene 24174) (UniProt P19328); assay: NVS_GPCR_rmAdra2B: NovaScreen (NVS) G Protein-Coupled Receptor Assay for hybird cells Adrenergic, Alpha 2B Receptor (Adra2B) (AID 2283306)
# Procedure, shortened: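 Radioligand filter-binding assay on membrane proteins from neuroglioma/blastoma hybrid cells (rodent), 1 h after dosing; scintillation counting, loss of signal vs DMSO. Primary screen in duplicate at 25 uM, actives then run in concentration series.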
# [6] = target: rat Neurokinin-1 Receptor (NK1), Tacr1 (gene 24807) (UniProt P14600); assay: NVS_GPCR_rNK1: NovaScreen (NVS) G Protein-Coupled Receptor Assay for rat Neurokinin-1 Receptor (NK1) (AID 2283309)
# Procedure, shortened: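 Rat submaxillary gland membranes; radioligand displacement read by filter-based scintillation counting after 1 h. Primary screen in duplicate at 25 uM; actives retested in concentration series; loss of binding fitted versus DMSO.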
# [7] = target: rat Vasopressin 1 Receptor (V1), Avpr1a (gene 25107) (UniProt P30560); assay: NVS_GPCR_rV1: NovaScreen (NVS) G Protein-Coupled Receptor Assay for rat Vasopressin 1 Receptor (V1) (AID 2283316)
# Procedure, shortened: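 Radioligand binding on rat liver membranes, 1.5 h incubation, filter-based scintillation counting. Single 25 uM screen in duplicate; chemicals meeting threshold (e.g. 30% inhibition) run in concentration-response up to 50 uM.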
# [8] = NVS_IC_rCaDHPRCh_L: NovaScreen (NVS) Ion Channel Assay for rat Calcium Channel, Type L, Dihydropyridine Site (CaDHPRCh_L) (AID 2283320)
# Procedure, shortened: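 Radioligand binding to dihydropyridine site on rat cortical membranes, filter-based scintillation counting, 1 h after dosing. Screened in duplicate at 25 uM; actives rerun in concentration-response up to 50 uM. Loss of signal versus DMSO baseline.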
# [9] = target: rat Glutamate, AMPA Site (AMPA), Gria1 (gene 50592) (UniProt P19490); assay: NVS_LGIC_rAMPA: NovaScreen (NVS) Ligand-Gated Ion Channel Assay for rat Glutamate, AMPA Site (AMPA) (AID 2283324)
# Procedure, shortened: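 Rat forebrain membranes; radioligand binding read 1 h after dosing by filtration and scintillation counting. Duplicate single-point screen at 25 uM, then concentration-response to 50 uM for threshold hits (e.g. 30% inhibition); loss of signal vs DMSO.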
# [10] = target: human Serotonin, 5-Hydroxytryptamine Receptor 3 (5HT3), HTR3A (gene 3359) (UniProt P46098); assay: NVS_LGIC_h5HT3: NovaScreen (NVS) Ligand-Gated Ion Channel Assay for human Serotonin, 5-Hydroxytryptamine Receptor 3 (5HT3) (AID 2283325)
# Procedure, shortened: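 Radioligand displacement binding to human 5-HT3 from HEK293 membranes, read by filter-based scintillation counting after 1 h. Screen at 25 uM in duplicate; chemicals passing threshold were retested in concentration-response up to 50 uM.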
# [11] = target: rat Neurokinin-3 Receptor (NK3), Tacr3 (gene 24808) (UniProt P16177); assay: NVS_GPCR_rNK3: NovaScreen (NVS) G Protein-Coupled Receptor Assay for rat Neurokinin-3 Receptor (NK3) (AID 2283310)
# Procedure, shortened: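 Rat cortical membranes; radioligand binding with filtration and scintillation counting, 2 h after dosing. Primary screen in duplicate at 25 uM, then concentration-response up to 50 uM; loss of binding signal relative to DMSO.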
# [12] = target: rat Opioid Receptor, Non-selective Sodium (Na+) Binding, Oprm1 (gene 25601) (UniProt P33535); assay: NVS_GPCR_rOpiate_NonSelectiveNa: NovaScreen (NVS) G Protein-Coupled Receptor Assay for rat Opioid Receptor, Non-selective Sodium (Na+) Binding (AID 2283311)
# Procedure, shortened: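 Rat forebrain membranes, radioligand displacement with filter scintillation counting, 1.5 h incubation. Screened in duplicate at 25 µM; hits then run in concentration-response up to 50 µM; loss of binding fitted versus DMSO.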
# [13] = target: rat Neonicotinoid receptor (NNR), Chrna7 (gene 25302) (UniProt Q05941); assay: NVS_LGIC_rNNR_BungSens: NovaScreen (NVS) Ligand-Gated Ion Channel Assay for rat Neonicotinoid receptor (NNR) (AID 2283315)
# Procedure, shortened: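 Radioligand displacement binding on rat cortical membranes, 2.5 h incubation, filtration and scintillation counting. Loss of specific binding fitted relative to DMSO.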
# [14] = target: rat Opioid Receptor, Non-selective Binding, Oprm1 (gene 25601) (UniProt P33535); assay: NVS_GPCR_rOpiate_NonSelective: NovaScreen (NVS) G Protein-Coupled Receptor Assay for rat Opioid Receptor, Non-selective Binding (AID 2283318)
# Procedure, shortened: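 Rat forebrain membranes, cell-free radioligand binding with filter-based scintillation counting, read 1.5 h after dosing. Primary screen in duplicate at 25 uM; actives retested in concentration series. Loss of signal versus DMSO baseline scored.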
# [15] = tested on: NCBI gene 24521; assay: NVS_IC_rKATPCh: NovaScreen (NVS) Ion Channel Assay for rat Potassium Channel, ATP-Sensitive (KATPCh) (AID 2283319)
# Procedure, shortened: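 Rat cortical membranes; radioligand binding at ATP-sensitive K channel site, filter-based scintillation counting 2 h after dosing. Single-point duplicate screen at 25 uM, hits rerun in concentration-response up to 50 uM; loss of signal versus DMSO.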
# [16] = target: rat Adrenergic, Alpha 1A Receptor (Adra1A), Adra1a (gene 29412) (UniProt P43140); assay: NVS_GPCR_rAdra1A: NovaScreen (NVS) G Protein-Coupled Receptor Assay for rat Adrenergic, Alpha 1A Receptor (Adra1A) (AID 2283296)
# Procedure, shortened: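 Rat cortical membranes pretreated with chlorethyl clonidine; competitive radioligand displacement, 1 h. Filter-based scintillation counting. Primary screen in duplicate at 25 uM, actives followed in concentration series.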
# [17] = target: rat Adrenergic Receptor, Alpha 2 (Adra2), Non-selective Binding, Adra2a (gene 25083) (UniProt P22909); assay: NVS_GPCR_rAdra2_NonSelective: NovaScreen (NVS) G Protein-Coupled Receptor Assay for rat Adrenergic Receptor, Alpha 2 (Adra2), Non-selective Binding (AID 2283299)
# Procedure, shortened: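 Rat cortical membranes, radioligand competitive displacement read by filter-based scintillation counting 1.25 hours after dosing. Primary screen in duplicate at 25 uM; actives followed up in concentration series.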
# [18] = target: rat Somatostatin Receptor (SST), Sstr1 (gene 25033) (UniProt P28646); assay: NVS_GPCR_rSST: NovaScreen (NVS) G Protein-Coupled Receptor Assay for rat Somatostatin Receptor (SST) (AID 2283314)
# Procedure, shortened: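 Rat forebrain membranes; radioligand displacement read by filter-based scintillation counting 1 h after dosing. Primary screen in duplicate at 25 uM. Actives (e.g., 30% inhibition) were rerun as concentration-response to 50 uM max and fitted against DMSO.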
# rat Opioid Receptor, Non-selective Sodium (Na+) Binding, Oprm1 (gene 25601), sequence (P33535 whole entry, looked up): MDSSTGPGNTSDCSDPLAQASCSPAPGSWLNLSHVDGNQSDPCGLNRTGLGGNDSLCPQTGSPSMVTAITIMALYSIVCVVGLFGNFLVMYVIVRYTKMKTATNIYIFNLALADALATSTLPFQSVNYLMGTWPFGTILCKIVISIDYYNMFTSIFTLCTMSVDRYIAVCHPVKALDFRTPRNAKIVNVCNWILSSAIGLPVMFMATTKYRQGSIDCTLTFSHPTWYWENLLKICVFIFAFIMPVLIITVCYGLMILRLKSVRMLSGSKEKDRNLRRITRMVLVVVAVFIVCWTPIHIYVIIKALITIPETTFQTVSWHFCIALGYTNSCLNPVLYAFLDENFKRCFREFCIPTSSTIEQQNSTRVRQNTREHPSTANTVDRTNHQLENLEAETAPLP
# rat Opioid Receptor, Non-selective Binding, Oprm1 (gene 25601), sequence (P33535 whole entry, looked up): as above
# rat Adrenergic Receptor, Alpha 2 (Adra2), Non-selective Binding, Adra2a (gene 25083), sequence (P22909 whole entry, looked up): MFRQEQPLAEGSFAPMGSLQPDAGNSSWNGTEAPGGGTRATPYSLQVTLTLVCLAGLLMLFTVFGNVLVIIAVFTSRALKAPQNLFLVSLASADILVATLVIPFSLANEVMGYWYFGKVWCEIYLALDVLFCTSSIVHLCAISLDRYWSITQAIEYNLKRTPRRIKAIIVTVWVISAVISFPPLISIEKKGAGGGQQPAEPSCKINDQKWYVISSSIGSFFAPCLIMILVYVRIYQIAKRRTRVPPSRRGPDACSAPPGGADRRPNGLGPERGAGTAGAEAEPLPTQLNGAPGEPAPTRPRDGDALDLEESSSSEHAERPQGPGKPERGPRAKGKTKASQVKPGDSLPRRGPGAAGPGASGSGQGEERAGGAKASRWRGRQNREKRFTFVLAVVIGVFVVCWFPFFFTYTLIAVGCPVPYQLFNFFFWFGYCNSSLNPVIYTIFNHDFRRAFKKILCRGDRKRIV
# rat Histamine Receptor (H3), Hrh3 (gene 85268), sequence (Q9QYN8 whole entry, looked up): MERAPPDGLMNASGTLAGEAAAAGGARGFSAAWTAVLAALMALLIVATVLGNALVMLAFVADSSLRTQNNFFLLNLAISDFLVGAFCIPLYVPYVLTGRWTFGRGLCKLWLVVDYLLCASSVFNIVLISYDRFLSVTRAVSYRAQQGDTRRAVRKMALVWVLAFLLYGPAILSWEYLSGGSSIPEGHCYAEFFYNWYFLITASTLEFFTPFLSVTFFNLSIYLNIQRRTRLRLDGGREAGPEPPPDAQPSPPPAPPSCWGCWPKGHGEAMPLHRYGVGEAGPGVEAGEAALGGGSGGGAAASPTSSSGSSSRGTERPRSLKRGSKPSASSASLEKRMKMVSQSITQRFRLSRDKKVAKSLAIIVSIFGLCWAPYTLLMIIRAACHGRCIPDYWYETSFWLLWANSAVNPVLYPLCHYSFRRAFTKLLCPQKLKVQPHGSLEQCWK
# rat Neurokinin-1 Receptor (NK1), Tacr1 (gene 24807), sequence (P14600 whole entry, looked up): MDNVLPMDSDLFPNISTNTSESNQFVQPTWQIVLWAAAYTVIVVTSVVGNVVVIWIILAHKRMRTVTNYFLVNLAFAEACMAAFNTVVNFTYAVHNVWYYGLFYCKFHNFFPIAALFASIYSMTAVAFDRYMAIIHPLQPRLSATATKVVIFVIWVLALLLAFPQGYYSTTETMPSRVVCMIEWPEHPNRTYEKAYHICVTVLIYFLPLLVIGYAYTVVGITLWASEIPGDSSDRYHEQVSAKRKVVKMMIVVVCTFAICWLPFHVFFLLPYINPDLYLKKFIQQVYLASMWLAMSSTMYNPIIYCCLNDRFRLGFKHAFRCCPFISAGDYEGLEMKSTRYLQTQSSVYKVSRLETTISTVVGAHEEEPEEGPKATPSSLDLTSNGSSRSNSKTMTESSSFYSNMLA
# rat Neurokinin-3 Receptor (NK3), Tacr3 (gene 24808), sequence (P16177 whole entry, looked up): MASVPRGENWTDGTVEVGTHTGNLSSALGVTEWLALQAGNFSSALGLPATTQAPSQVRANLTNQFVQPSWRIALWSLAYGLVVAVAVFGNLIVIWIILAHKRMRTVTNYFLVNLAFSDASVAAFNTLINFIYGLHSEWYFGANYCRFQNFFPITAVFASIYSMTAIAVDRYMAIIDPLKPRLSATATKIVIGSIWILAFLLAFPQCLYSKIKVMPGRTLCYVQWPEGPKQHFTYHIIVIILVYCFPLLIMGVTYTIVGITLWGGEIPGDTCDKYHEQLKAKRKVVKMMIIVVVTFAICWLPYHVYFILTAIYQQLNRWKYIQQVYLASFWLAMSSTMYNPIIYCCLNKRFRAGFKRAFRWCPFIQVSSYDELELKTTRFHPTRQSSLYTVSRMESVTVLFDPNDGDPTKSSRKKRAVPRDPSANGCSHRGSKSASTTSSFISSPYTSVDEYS
# rat Adrenergic Receptor, Beta (Adrb), Non-selective Binding, Adrb1 (gene 24925), sequence (P18090 whole entry, looked up): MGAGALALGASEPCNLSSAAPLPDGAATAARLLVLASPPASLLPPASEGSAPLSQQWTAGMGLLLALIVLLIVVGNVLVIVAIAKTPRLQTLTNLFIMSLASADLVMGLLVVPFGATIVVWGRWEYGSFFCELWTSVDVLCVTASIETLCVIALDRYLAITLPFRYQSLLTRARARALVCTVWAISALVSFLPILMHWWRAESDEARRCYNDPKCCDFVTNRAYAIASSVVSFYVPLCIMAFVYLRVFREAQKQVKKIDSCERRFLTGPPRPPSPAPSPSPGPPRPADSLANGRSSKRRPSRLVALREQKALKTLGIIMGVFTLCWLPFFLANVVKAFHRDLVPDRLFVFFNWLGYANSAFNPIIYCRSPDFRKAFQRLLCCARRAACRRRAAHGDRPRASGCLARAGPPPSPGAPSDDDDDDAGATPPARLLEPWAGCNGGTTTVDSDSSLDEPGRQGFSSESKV
# rat Neonicotinoid receptor (NNR), Chrna7 (gene 25302), sequence (Q05941 whole entry, looked up): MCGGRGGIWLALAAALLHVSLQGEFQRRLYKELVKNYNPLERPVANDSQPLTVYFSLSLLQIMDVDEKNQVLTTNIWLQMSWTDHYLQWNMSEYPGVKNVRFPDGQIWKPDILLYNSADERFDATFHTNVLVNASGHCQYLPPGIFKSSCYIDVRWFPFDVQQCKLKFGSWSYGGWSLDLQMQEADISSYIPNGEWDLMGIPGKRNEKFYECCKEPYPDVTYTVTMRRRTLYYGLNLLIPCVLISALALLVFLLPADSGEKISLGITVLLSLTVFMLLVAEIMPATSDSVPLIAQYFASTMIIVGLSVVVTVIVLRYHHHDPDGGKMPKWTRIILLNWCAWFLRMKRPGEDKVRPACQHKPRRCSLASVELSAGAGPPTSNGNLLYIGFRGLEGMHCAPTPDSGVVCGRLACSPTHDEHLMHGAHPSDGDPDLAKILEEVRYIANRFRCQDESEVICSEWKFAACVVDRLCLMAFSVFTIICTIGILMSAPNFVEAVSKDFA
# rat Adrenergic, Alpha 1A Receptor (Adra1A), Adra1a (gene 29412), sequence (P43140 whole entry, looked up): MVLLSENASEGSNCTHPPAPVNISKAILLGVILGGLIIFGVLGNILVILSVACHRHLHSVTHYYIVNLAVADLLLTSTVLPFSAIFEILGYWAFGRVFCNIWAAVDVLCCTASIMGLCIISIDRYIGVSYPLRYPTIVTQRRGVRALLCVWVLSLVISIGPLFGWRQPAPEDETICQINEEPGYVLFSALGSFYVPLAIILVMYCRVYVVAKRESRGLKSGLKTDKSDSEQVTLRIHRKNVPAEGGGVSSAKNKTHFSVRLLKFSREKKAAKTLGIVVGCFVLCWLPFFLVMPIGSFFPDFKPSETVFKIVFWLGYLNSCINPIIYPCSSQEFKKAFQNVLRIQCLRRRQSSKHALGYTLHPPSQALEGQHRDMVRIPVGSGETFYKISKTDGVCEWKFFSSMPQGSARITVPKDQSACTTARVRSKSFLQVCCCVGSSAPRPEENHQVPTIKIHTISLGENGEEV
# rat Serotonin, 5-Hydroxytryptamine Receptor (5HT), Non-Selective Binding, Htr1a (gene 24473), sequence (P19327 whole entry, looked up): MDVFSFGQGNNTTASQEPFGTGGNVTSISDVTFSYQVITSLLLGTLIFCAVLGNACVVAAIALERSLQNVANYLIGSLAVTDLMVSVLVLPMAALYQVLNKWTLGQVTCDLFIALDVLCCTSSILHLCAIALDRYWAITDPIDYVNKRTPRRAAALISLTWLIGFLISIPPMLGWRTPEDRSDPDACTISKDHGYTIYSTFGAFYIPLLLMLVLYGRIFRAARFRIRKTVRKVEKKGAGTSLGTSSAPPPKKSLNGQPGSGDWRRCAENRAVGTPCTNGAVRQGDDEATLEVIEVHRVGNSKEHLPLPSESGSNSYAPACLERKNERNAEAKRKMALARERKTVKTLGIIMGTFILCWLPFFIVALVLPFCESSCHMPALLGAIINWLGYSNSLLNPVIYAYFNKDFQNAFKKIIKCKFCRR
# Adra2b (gene 24174), sequence (P19328 whole entry, looked up): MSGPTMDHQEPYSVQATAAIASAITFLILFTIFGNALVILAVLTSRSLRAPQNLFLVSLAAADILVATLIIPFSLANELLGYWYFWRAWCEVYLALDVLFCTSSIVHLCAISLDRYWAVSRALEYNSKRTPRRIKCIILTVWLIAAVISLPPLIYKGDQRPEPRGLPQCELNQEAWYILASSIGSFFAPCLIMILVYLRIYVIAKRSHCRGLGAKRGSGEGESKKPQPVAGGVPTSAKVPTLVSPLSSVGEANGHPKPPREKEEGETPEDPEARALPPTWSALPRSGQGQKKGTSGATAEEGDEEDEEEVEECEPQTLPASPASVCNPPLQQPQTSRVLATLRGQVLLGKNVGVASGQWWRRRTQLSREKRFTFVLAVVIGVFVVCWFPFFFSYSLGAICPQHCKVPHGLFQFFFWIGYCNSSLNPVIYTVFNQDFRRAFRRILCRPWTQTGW
smiles,measurement,setting,value
CCCN(C1CCN(C(=O)C2CCNCC2)CC1)[C@@H]1CCc2ccc(OC)cc2C1,AC50,[1],25 µM (active)
same,AC50,[2],12.8 µM (active)
same,AC50,[3],18.3 µM (active)
same,AC50,[4],0.914 µM (active)
same,AC50,[5],7.66 µM (active)
same,outcome,[6],inactive
same,outcome,[7],inactive
same,outcome,[8],inactive
CC1=CC(=O)CC(C)(C)C1,outcome,[3],inactive
same,outcome,[9],inactive
CC(C)=CCC/C(C)=C\CO,outcome,[10],inactive
COc1ccc(-n2nc(C(F)F)cc2-c2ccc(S(C)=O)cc2)cc1 (stereo not given),outcome,[5],inactive
same,AC50,[6],25 µM (active)
same,outcome,[11],inactive
same,outcome,[12],inactive
same,outcome,[13],inactive
Cn1cnc([N+](=O)[O-])c1Sc1ncnc2nc[nH]c12,outcome,[2],inactive
CN(C)c1ccc(N=NS(=O)(=O)O)cc1,AC50,[4],14.6 µM (active)
same,outcome,[11],inactive
same,AC50,[14],31.6 µM (active)
same,outcome,[15],inactive
CCOc1cccc(-n2cc(C(=O)N3CCN(c4cc(C(=O)O)c5ccccc5c4)CC3)nc2-c2ccc(C)cc2)c1,AC50,[6],14.8 µM (active)
same,AC50,[11],8.81 µM (active)
same,AC50,[15],21.2 µM (active)
Cc1[nH]cnc1C[C@H]1CCc2c(C)c3ccccc3n2C1=O,AC50,[1],4.63 µM (active)
same,AC50,[16],8.9 µM (active)
same,AC50,[2],11.9 µM (active)
same,AC50,[3],4.78 µM (active)
same,outcome,[4],inactive
same,AC50,[5],3.68 µM (active)
same,outcome,[6],inactive
same,outcome,[13],inactive
same,AC50,[14],9.93 µM (active)
same,AC50,[8],1.5 µM (active)
same,AC50,[10],0.00204 µM (active)
CCC(C)(C)C(=O)O[C@H]1C[C@@H](C)C=C2C=C[C@H](C)[C@H](CC[C@@H]3C[C@@H](O)CC(=O)O3)[C@H]21,outcome,[17],inactive
O=c1[nH]c2ccc(S(=O)CCN3CCC(Cc4ccc(F)cc4)CC3)cc2o1 (stereo not given),AC50,[1],5.88 µM (active)
same,AC50,[16],3.25 µM (active)
same,AC50,[2],3.46 µM (active)
same,outcome,[3],inactive
same,AC50,[17],1.88 µM (active)
same,AC50,[5],0.609 µM (active)
COCCOc1cc2cc(C(=O)NC3CCN(C(C)C)CC3)n(CC(=O)Nc3ccc(Cl)cn3)c2cn1,AC50,[16],14.7 µM (active)
same,AC50,[2],15.3 µM (active)
same,AC50,[17],10.1 µM (active)
same,AC50,[4],12.6 µM (active)
CNS(=O)(=O)c1cc(C(=O)N2CCC(CCN3C4CCC3CC(n3c(C)nc5ccccc53)C4)(c3cccc(F)c3)CC2)c(Cl)cc1F (stereo not given),outcome,[1],inactive
same,AC50,[16],14.9 µM (active)
same,AC50,[2],2.1 µM (active)
same,AC50,[4],1.85 µM (active)
same,AC50,[5],7.6 µM (active)
same,AC50,[6],25 µM (active)
same,AC50,[11],5.41 µM (active)
same,AC50,[12],16.1 µM (active)
same,outcome,[18],inactive
same,AC50,[13],26.3 µM (active)
same,AC50,[14],10.1 µM (active)
same,AC50,[8],6.97 µM (active)
CCCCCCCCO,outcome,[15],inactive
CCN(C(=O)c1cc(C)cc(OC[C@H](C)Nc2ccncc2)c1)C(C)C,AC50,[16],7.54 µM (active)
same,AC50,[17],4.14 µM (active)
same,AC50,[4],2.93 µM (active)
same,AC50,[5],8.19 µM (active)
same,outcome,[14],inactive
O=C(O)CCN(C1(C(=O)NO)CCCC1)S(=O)(=O)c1ccc(Oc2ccc(F)cc2)cc1,outcome,[5],inactive
same,outcome,[18],inactive
COc1ccc(/C=C/S(=O)(=O)NC(=O)c2ccc(C)cc2Cl)cc1,outcome,[12],inactive
Cn1c(=O)cc(Oc2ccc(F)cc2F)c2cnc(NCC(C)(C)O)nc21,AC50,[6],20.3 µM (active)
same,outcome,[9],inactive
Cc1ccc(N)cc1O,outcome,[7],inactive
